# Source: PubChem BioAssay (EPA / NIEHS)
# Some structures have more than one record in an assay (separate samples or runs), and their calls can disagree. The source made the active and inactive calls. Rule for the calls: active = hit-call score of the fitted dose curve at least 0.9, where 1 is the maximum; inactive = score below 0.9.
# Read-out: Interferon-gamma inducible Protein 10 (IP10), CXCL10 (gene 3627)
# Test: BSK_BE3C_IP10: BioMAP Diversity Plus: BE3C Assay for Interferon-gamma inducible Protein 10 (IP10) Biomarker Activity (AID 2283034)
# Conditions: primary human bronchial epithelial cells; actives raise or lower the signal
# Protocol: BSK_BE3C is a cell-based, multiplexed-readout assay that uses bronchial epithelial cell, a human lung primary cell, with measurements taken at 24 hours after chemical dosing in a 96-well plate.BSK_BE3C_IP10 is an assay component measured in the BSK_BE3C assay. It measures IP-10 antibody related to regulation of gene expression using ELISA technology.Data from the assay component BSK_BE3C_IP10 was analyzed into 1 assay endpoint. This assay endpoint, BSK_BE3C_IP10, was analyzed with bidirectional fitting relative to DMSO as the negative control and baseline of activity. Using a type of binding reporter, gain or loss-of-signal activity can be used to understand changes in the signaling as they relate to the gene CXCL10. Furthermore, this assay endpoint can be referred to as a primary readout, because this assay has produced multiple assay endpoints where this one serves a signaling function. To generalize the intended target to other relatable targets, this assay endpoint is annotated to the cytokine intended target family, where the subfamily is chemotactic factor.
# The levels of cell surface (or secreted, indicated by the prefix "s") biomarker endpoints were measured by ELISA. Overt cytotoxicity to cells in confluent adherent cultures (all systems other than the BT system) was assessed by measuring total protein levels using sulforhodamine B (SRB) staining in parallel cultures at the time of biomarker measurements, indicated as SRB endpoints. For proliferation assays for adherent cell types, individual cell types are cultured at sub-confluence and relative cell numbers quantified by SRB staining at time points optimized for each system (48 h: 3C and CASM3C systems; 72 h: BT and HDF3CGF systems; 96 h: SAg system). SRB was performed by staining cells with 0.1% SRB after fixation with 10% TCA and reading wells at 560 nm.Viability and proliferation of PBMC (T cells) was quantified by Alamar Blue reduction for the SAg and BT systems. For PBMC viability (referred to as PBMC Cytotoxicity within the assay endpoint names), cells were plated (75,000/well in a 96-well plate) and then chemical samples added for 1 h before addition of activators, SEB and TSST-1 (20 ng/mL final concentration each). Cells were incubated for 90 h. Then, Alamar Blue (20 uL/well) (Invitrogen, Cat DAL1100) was added for 6 h, and the plates were read with a fluorescence microplate reader at 546/580 nm (excitation/emission). For PBMC proliferation, cells were plated and activated as above but incubated for only 16 h prior to addition of Alamar Blue. Plates were read after 6 h.
Compound,outcome,AC50
CC(C)(C)[C@@H](O)[C@@H](Cc1ccc(Cl)cc1)n1cncn1,inactive,–
CCCCOC(=O)[C@@H](C)Oc1ccc(Oc2ccc(C(F)(F)F)cn2)cc1,inactive,–
COC(=O)CSc1cc(N=c2sc(=O)n3n2CCCC3)c(F)cc1Cl,inactive,–
C#CCOC(=O)[C@@H](C)Oc1ccc(Oc2ncc(Cl)cc2F)cc1,inactive,–
COc1nc(C)nc(NC(=O)NS(=O)(=O)c2ccccc2OCCCl)n1,inactive,–
CCN(Cc1c(F)cccc1Cl)c1c([N+](=O)[O-])cc(C(F)(F)F)cc1[N+](=O)[O-],inactive,–
S=C(S)NCCNC(=S)S.[Mn+2].[S-]C([S-])=NCCN=C([S-])[S-].[Zn+2],inactive,15.2 µM (active)
O=C(O)c1ccccc1,inactive,–
CC(C)(c1ccc(O)cc1)c1ccc(O)cc1,inactive,9.06 µM (active)
CCC(C)OC(=O)N1CCCCC1CCO (stereo not given),inactive,–
CCOC(=O)c1ccc(O)cc1,inactive,–
CSC(=O)c1cccc2nnsc12,inactive,–
CC(C)CCCCCCc1ccc(O)cc1,–,14.7 µM (active)
COC(=O)c1ccccc1S(=O)(=O)NC(=O)Nc1nc(OC(F)F)cc(OC(F)F)n1,inactive,–
CCN(CC)C(=O)c1cccc(C)c1,inactive,–
C[C@]12CC[C@@H]3c4ccc(O)cc4C[C@@H](CCCCCCCCCS(=O)CCCC(F)(F)C(F)(F)F)[C@H]3[C@@H]1CC[C@@H]2O (stereo not given in full),inactive,–
OB(O)O,inactive,–
O=C(c1ccc(O)cc1O)c1ccc(O)cc1O,–,30.5 µM (active)
CCOC(=O)C(C)Oc1ccc(Oc2cnc3cc(Cl)ccc3n2)cc1 (stereo not given),inactive,–

Compound,outcome,AC50
N[C@@H](Cc1cc(I)c(Oc2ccc(O)c(I)c2)c(I)c1)C(=O)O,–,21.3 µM (active)
CCNc1nc(N)nc(Cl)n1,inactive,–
CC1(C)C(C=C(Cl)Cl)C1C(=O)OCc1cccc(Oc2ccccc2)c1 (stereo not given),inactive,–
c1ccc(Nc2ccccc2)cc1,inactive,–
O=C(c1ccccc1)C1CCCCC1,inactive,–
COC(=O)c1cccc(C)c1S(=O)(=O)NC(=O)Nc1nc(OCC(F)(F)F)nc(N(C)C)n1,inactive,–
CCOC(=O)NCCOc1ccc(Oc2ccccc2)cc1,inactive,–
C=CCOC(Cn1ccnc1)c1ccc(Cl)cc1Cl (stereo not given),inactive,–
CC(=O)[C@H]1CC[C@H]2[C@@H]3CCC4=CC(=O)CC[C@]4(C)[C@H]3CC[C@]12C,inactive,–
CCC(O)=C1C(=O)CC(C(=O)O)CC1=O (stereo not given),inactive,–
COC(=O)c1ccccc1C(=O)O,inactive,–
CCCN(CCC)c1c([N+](=O)[O-])cc(C(F)(F)F)c(N)c1[N+](=O)[O-],–,32.6 µM (active)
O=C(O)C1(C(=O)Nc2ccc(Cl)cc2Cl)CC1,–,23.8 µM (active)
CCCCCOC(=O)COc1cc(N2C(=O)C3=C(CCCC3)C2=O)c(F)cc1Cl,inactive,–
CC(=O)S[C@@H]1CC2=CC(=O)CC[C@]2(C)[C@H]2CC[C@@]3(C)[C@@H](CC[C@@]34CCC(=O)O4)[C@H]12,–,30.9 µM (active)
CCCCOCCOCCOCc1cc2c(cc1CCC)OCO2,inactive,–
CCSC(=O)N(CC(C)C)CC(C)C,inactive,–
COC(=O)c1c(Cl)nn(C)c1S(=O)(=O)NC(=O)Nc1nc(OC)cc(OC)n1,inactive,–
Cc1nn(C)c(Oc2ccccc2)c1C=NOCc1ccc(C(=O)OC(C)(C)C)cc1,–,11.7 µM (active)
